Experimental data: PubChem BioAssay (Tox21)
Records with an inconclusive call do not appear. A call without a number means that no potency is given here. Calls of active or inactive are those of the source. The call rests on the fitted dose curve; in most records, active means well fitted inhibition curve with a large enough effect in the signal ratio in the repeat runs (not every such curve was filed as active); inconclusive means weak or mixed curves, or effect the other way; inactive means no such curve, though single readings can be large or run the other way; the % refers to the signal ratio.
Potency means the concentration at half of the fitted maximal effect.

What follows are compounds tested against Glucocorticoid receptor (Homo sapiens) (UniProt P04150) (assay: qHTS assay to identify small molecule antagonists of the glucocorticoid receptor (GR) signaling pathway (AID 720692)). Settings: GR-bla HeLa, beta-lactamase FRET ratio, dexamethasone-stimulated, 18 h; series mostly up to 58.5 µM.
Chain of Glucocorticoid receptor (Homo sapiens) (P04150 whole entry, looked up): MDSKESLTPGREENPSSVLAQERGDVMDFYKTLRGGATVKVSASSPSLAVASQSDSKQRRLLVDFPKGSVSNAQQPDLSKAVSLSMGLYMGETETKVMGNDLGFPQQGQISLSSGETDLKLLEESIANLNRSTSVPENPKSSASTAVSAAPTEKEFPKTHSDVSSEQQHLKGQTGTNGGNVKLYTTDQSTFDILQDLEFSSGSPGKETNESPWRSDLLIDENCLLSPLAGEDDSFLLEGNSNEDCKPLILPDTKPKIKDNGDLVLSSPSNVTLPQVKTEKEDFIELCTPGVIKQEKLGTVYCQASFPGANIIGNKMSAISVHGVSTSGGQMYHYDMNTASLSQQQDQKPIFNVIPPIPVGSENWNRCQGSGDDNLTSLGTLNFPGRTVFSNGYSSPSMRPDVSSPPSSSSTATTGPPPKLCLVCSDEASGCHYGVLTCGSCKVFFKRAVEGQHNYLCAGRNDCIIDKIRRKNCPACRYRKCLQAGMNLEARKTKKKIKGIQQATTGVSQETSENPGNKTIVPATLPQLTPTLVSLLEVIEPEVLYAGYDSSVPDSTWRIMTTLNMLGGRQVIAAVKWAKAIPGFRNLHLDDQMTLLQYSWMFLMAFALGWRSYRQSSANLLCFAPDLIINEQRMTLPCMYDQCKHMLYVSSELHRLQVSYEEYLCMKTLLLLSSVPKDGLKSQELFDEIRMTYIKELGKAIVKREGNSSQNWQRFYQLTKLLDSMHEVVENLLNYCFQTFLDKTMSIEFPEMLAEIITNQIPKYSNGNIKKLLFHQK
Text: U.S. Tox21 Program National Center for Advancing Translational Sciences [NCATS] NIH Chemical Genomics Center [NCGC] U.S. Environmental Protection Agency [EPA] National Institutes of Environmental Health Sciences [NIEHS] National Toxicology Program [NTP] U.S. Food and Drug Administration [FDA] Tox21 Assay Overview: The Glucocorticoid receptor (GR) is one of the members of the nuclear receptor family of ligand-dependent transcription factors. GR plays a critical role in carbohydrate, protein and lipid metabolisms and programmed cell death. CellSensor GR-bla HeLa cell line (Invitrogen) contains a beta-lactamase reporter gene under the control of the glucocorticoid response element stably integrated into HeLa cells, a cervical cancer cell line that expresses glucocorticoid receptor. The activation of the reporter gene under culture conditions can be detected by fluorescence intensity. This cell line has been used to screen the Tox21 10K compound library and to identify the compounds that inhibit the GR signaling.
Tox21 Assay Protocol Summary: The GR-bla HeLa cells were dispensed at 1500 cells/5 ul/well in 1536-well black wall/clear bottom plates using a Multidrop Combi (ThermoFisher Scientific, Waltham, MA) dispenser. After the assay plates were incubated at a 37 C/5% CO2 incubator for 4 hours, 23 nL of compounds dissolved in DMSO, positive controls or DMSO only was transferred to the assay plate by a pintool station (Kalypsys, San Diego, CA), followed by addition of 1 uL of dexamethasone (5 nM, final concentration in the well). The plates were incubated at 37 C for 18 hours. After 1 uL of LiveBLAzerTM B/G FRET substrate was added using a Flying Reagent Dispenser (Aurora Discovery, San Diego, CA), the plates were incubated at room temperature for 2 hours, and fluorescence intensity was measured by an Envision plate reader (PerkinElmer, Shelton, CT).
For `Cc1cc(C(C)(C)c2ccc(O)c(C)c2)ccc1O`, the Potency was 13.1 µM (active). With `CCCSc1cc(OC)c(CCN)cc1OC` the Potency was “inactive”. `O=C(O)/C=C\C(=O)O` was tested, and the Potency was “inactive”. In the case of `Cc1nnc2n1-c1ccc(Cl)cc1C(c1ccccc1)=NC2`, the Potency is reported as 6.01 µM (active). For `O=S(=O)(O)c1cc(O)ccc1O`, the Potency was “inactive”. For `C[C@]12CC[C@@H]3c4ccc(OC(=O)N(CCCl)CCCl)cc4CC[C@H]3[C@@H]1CC[C@@H]2OP(=O)(O)O`, the Potency was “inactive”. With `O=C(C[C@@H]1NCCC[C@H]1O)Cn1cnc2cc(Br)c(Cl)cc2c1=O` the Potency was “inactive”. With `CC(C)[C@@]1(NC(=O)[C@@H]2C[C@@H]3c4cccc5[nH]cc(c45)C[C@H]3N(C)C2)O[C@@]2(O)[C@@H]3CCCN3C(=O)[C@H](Cc3ccccc3)N2C1=O` the Potency was “inactive”. For `CC(C)(O)[C@@H]1[C@H]2OC(=O)[C@@H]1[C@]1(O)C[C@H]3O[C@]34C(=O)O[C@H]2[C@]14C`, the Potency was “inactive”. In the case of `CNC(=O)OCC[N+](C)(C)C`, the Potency is reported as “inactive”. `C/C=C(\CC)C(=O)NC(N)=O` was tested, and the Potency was “inactive”. `CN[C@]1(c2ccccc2Cl)CCCCC1=O` was tested, and the Potency was “inactive”. In the case of `COc1cc(C[C@H](C)N)c(OC)cc1C`, the Potency is reported as “inactive”. With `Cc1nnc2n1-c1sc(Br)cc1C(c1ccccc1Cl)=NC2` the Potency was 10.7 µM (active). In the case of `Oc1ccc2c3c1O[C@H]1[C@@H](O)CC[C@@]4(O)[C@@H](C2)N(CC2CCC2)CC[C@]314`, the Potency is reported as “inactive”. In the case of `CNC1(c2ccccc2Cl)CCCCC1=O` (stereo not given), the Potency is reported as “inactive”. `N#CC1(N2CCCCC2)CCCCC1` was tested, and the Potency was “inactive”. In the case of `O=C1CCO1`, the Potency is reported as “inactive”. In the case of `O=C1C=C2C=C[C@@H]3C[C@@]2(O1)[C@H]1CCCCN31`, the Potency is reported as 4.25 µM (active). With `C=C[C@H]1CN2CC[C@H]1C[C@@H]2[C@@H](O)c1ccnc2ccccc12` the Potency was “inactive”. In the case of `CCC/C=C/C=C/C(=O)O[C@H]1/C(=C/C(=O)OC)C[C@H]2C[C@H]([C@@H](C)O)OC(=O)C[C@H](O)C[C@@H]3C[C@H](OC(C)=O)C(C)(C)[C@](O)(C[C@@H]4C/C(=C/C(=O)OC)C[C@H](/C=C/C(C)(C)[C@]1(O)O2)O4)O3`, the Potency is reported as “inactive”. `CCC(C)=O` was tested, and the Potency was “inactive”. `CC1COC(Cn2cncn2)(c2ccc(Oc3ccc(Cl)cc3)cc2Cl)O1` (stereo not given) was tested, and the Potency was 43.6 µM (active). With `COc1ccc(C(c2ccc(OC)cc2)C(Cl)(Cl)Cl)cc1` the Potency was 34.5 µM (active). In the case of `O=C1OC2(c3cc(Br)c(O)cc3Oc3c2cc(Br)c(O)[c]3[Hg])c2ccccc21` (stereo not given), the Potency is reported as “inactive”. In the case of `CC(C)NC(C)Cc1ccc(I)cc1` (stereo not given), the Potency is reported as “inactive”. In the case of `NCC(O)c1cccc(O)c1` (stereo not given), the Potency is reported as “inactive”. `OC(c1ccccc1)(c1ccccc1)C1CN2CCC1CC2` (stereo not given) was tested, and the Potency was “inactive”. With `CCC1(CC)C(=O)NC(=O)N(C)C1=O` the Potency was “inactive”. In the case of `CC(N)Cc1ccc(O)cc1` (stereo not given), the Potency is reported as “inactive”. `CN[C@@]1(c2ccccc2Cl)CCCCC1=O` was tested, and the Potency was “inactive”. With `O=C1CCCCC1CN1CCCCC1` (stereo not given) the Potency was “inactive”. `C=CC[C@]1(O)CC[C@H]2[C@@H]3CCC4=CCCC[C@@H]4[C@H]3CC[C@@]21C` was tested, and the Potency was 7.56 µM (active). For `CCC1(c2ccccc2)C(=O)NC(=O)N(C(=O)c2ccccc2)C1=O` (stereo not given), the Potency was “inactive”. With `COc1ccc2c(c1)C13CCCC[C@@H]1C(C2)N(C)CC3` (stereo not given in full) the Potency was “inactive”. With `CCCCC[C@@H](O)C1C(=O)OC(C)[C@H](O)/C=C/C=C/C=C/C=C/C=C(\C)C(O)C(O)C(O)C[C@H](O)C[C@H](O)C[C@H](O)C[C@H](O)C[C@@H]1O` (stereo not given in full) the Potency was “inactive”. `O=P1(N(CCCl)CCCl)NC(OO)CCO1` (stereo not given) was tested, and the Potency was “inactive”. For `S=C(S)N1CCNCC1`, the Potency was “inactive”. `CNc1ccc(C(=O)CC(O)CCC(C)C2OC(=O)CC(O)CC(=O)CC(O)CC(O)CC(O)CC(O)CC3(O)CC(O)C(C(=O)OC)C(CC(O[C@@H]4O[C@H](C)[C@@H](O)[C@H](N)[C@@H]4O)/C=C/C=C/C=C/C=C/C=C/C=C/C=C/C2C)O3)cc1` (stereo not given in full) was tested, and the Potency was “inactive”. In the case of `CC(C)CCC(=O)O[C@H]1CC[C@H]2[C@@H]3CCC4=CC(=O)CC[C@]4(C)[C@H]3CC[C@]12C`, the Potency is reported as 6.01 µM (active).
